Test results as given in PubChem BioAssay (EPA / NIEHS).
Results filed as inconclusive are left out. Calls of active or inactive are those of the source. The calls were made as follows, unless noted: active = hit-call score of the fitted dose curve at least 0.9, where 1 is the maximum; inactive = score below 0.9.

Key:
[1] = target: human RAR-related Orphan Receptor gamma (RORg), RORC (gene 6097) (UniProt P51449); assay: ATG_RORg_TRANS: Attagene TRANS-FACTORIAL HepG2 Assay for human RAR-related Orphan Receptor gamma (RORg) (AID 2283011; active = hit-call score of the fitted dose curve at least 0.9, where 1 is the maximum)
human RAR-related Orphan Receptor gamma (RORg), RORC (gene 6097), sequence (P51449 whole entry, looked up, the tested form may be a part): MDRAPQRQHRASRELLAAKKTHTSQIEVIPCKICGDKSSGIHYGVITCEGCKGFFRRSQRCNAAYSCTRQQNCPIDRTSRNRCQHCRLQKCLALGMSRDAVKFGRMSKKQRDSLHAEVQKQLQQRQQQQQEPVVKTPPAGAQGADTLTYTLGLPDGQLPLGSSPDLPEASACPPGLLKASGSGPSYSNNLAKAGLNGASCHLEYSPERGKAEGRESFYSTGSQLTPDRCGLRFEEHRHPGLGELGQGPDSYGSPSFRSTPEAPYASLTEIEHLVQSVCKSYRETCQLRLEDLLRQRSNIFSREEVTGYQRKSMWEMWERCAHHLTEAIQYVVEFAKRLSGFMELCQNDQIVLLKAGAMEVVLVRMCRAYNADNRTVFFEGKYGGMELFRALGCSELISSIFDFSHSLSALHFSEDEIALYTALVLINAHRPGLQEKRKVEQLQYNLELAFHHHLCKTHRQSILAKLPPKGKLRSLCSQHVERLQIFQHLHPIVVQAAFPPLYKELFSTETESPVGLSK
Procedure, shortened: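 Reporter transcripts from a transfected RORg-GAL4 chimera in HepG2 cells were quantified 24 h after dosing by RT-PCR, 6-FAM labelling, HpaI digestion and capillary electrophoresis; increases over DMSO baseline were fitted.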

[2] = target: human Retinoid X Receptor beta (RXRb), RXRB (gene 6257) (UniProt P28702); assay: ATG_RXRb_TRANS: Attagene TRANS-FACTORIAL HepG2 Assay for human Retinoid X Receptor beta (RXRb) (AID 2283013; active = hit-call score of the fitted dose curve at least 0.9, where 1 is the maximum)
human Retinoid X Receptor beta (RXRb), RXRB (gene 6257), sequence (P28702 whole entry, looked up, the tested form may be a part): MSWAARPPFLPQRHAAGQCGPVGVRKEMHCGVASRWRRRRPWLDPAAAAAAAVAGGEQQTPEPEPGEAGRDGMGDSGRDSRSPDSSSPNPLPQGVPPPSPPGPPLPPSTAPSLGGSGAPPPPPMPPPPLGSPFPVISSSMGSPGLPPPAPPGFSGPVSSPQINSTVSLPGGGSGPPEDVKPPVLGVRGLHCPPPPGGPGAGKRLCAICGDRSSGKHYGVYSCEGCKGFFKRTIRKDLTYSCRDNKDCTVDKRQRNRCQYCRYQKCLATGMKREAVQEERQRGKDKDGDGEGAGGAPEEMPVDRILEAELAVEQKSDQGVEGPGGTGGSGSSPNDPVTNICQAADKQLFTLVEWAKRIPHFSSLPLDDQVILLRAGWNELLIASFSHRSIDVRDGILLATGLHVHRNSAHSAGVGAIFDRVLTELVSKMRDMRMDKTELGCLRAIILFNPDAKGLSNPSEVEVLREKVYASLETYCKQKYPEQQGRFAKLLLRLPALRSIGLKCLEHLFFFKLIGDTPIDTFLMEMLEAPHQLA
Procedure, shortened: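 Read-out: reporter mRNA induction via RT-PCR plus capillary electrophoresis fluorescence, analysed as signal increase relative to DMSO. Cells were human HepG2, transiently transfected with GAL4-UAS reporter constructs and chimeric receptor-Gal4 fusions, dosed for 24 h.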

[3] = read-out: E-selectin (Homo sapiens) (UniProt P16581); assay: BSK_3C_Eselectin: BioMAP Diversity Plus: 3C Assay for Eselectin Biomarker Activity (AID 2283015); details: primary human endothelial cells (HUVEC); actives raise or lower the signal;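 also: cell surface E-selectin protein quantified by ELISA 24 h after dosing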
Procedure, shortened: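 E-selectin ELISA readout, fitted bidirectionally relative to DMSO, taken 24 h post-dosing in HUVEC cultures of the 3C system. Overt cytotoxicity tracked with sulforhodamine B staining of parallel wells.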

[4] = read-out: Interleukin-1 alpha (IL1a), IL1A (gene 3552); assay: BSK_BE3C_IL1a: BioMAP Diversity Plus: BE3C Assay for Interleukin-1 alpha (IL1a) Biomarker Activity (AID 2283016); details: primary human bronchial epithelial cells; actives raise or lower the signal
Procedure, shortened: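 ELISA read-out of IL-1a from human lung bronchial epithelial primary cells, 24 h post-dose. Gain or loss of signal fitted relative to DMSO negative control.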

[5] = read-out: Monocyte Chemoattractant Protein-1 (MCP1), CCL2 (gene 6347); assay: BSK_3C_MCP1: BioMAP Diversity Plus: 3C Assay for Monocyte Chemoattractant Protein-1 (MCP1) Biomarker Activity (AID 2283017); details: primary human endothelial cells (HUVEC); actives raise or lower the signal
Procedure, shortened: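 MCP-1 was measured by ELISA 24 h after dosing in primary HUVEC 3C cultures and fitted in both directions relative to DMSO; cytotoxicity was checked by SRB total-protein staining in parallel wells.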

[6] = read-out: Monocyte Chemoattractant Protein-1 (MCP1), CCL2 (gene 6347); assay: BSK_4H_MCP1: BioMAP Diversity Plus: 4H Assay for Monocyte Chemoattractant Protein-1 (MCP1) Biomarker Activity (AID 2283018); details: primary human endothelial cells (HUVEC); actives raise or lower the signal
Procedure, shortened: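 HUVEC primary cells, 24 h post-dose, MCP-1 by ELISA. Gain or loss of signal fitted bidirectionally vs DMSO baseline. Cytotoxicity: SRB stain (0.1% after 10% TCA fixation), read 560 nm, parallel cultures.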

[7] = read-out: Human Leukocyte Antigen - DR isotype (HLADR), HLA-DRA (gene 3122); assay: BSK_3C_HLADR: BioMAP Diversity Plus: 3C Assay for Human Leukocyte Antigen - DR isotype (HLADR) Biomarker Activity (AID 2283019); details: primary human endothelial cells (HUVEC); actives raise or lower the signal;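 also: ELISA of cell-surface HLA-DR on HUVEC 24 h after dosing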
Procedure, shortened: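 Bidirectional fitting against DMSO was applied to the HLA-DR ELISA signal from human umbilical vein endothelial cells, 24 h post-dose. Cytotoxicity came from parallel SRB total-protein staining; 3C proliferation was counted by SRB at 48 h.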

[8] = read-out: Interleukin-8 (IL8), CXCL8 (gene 3576); assay: BSK_3C_IL8: BioMAP Diversity Plus: 3C Assay for Interleukin-8 (IL8) Biomarker Activity (AID 2283020); details: primary human endothelial cells (HUVEC); actives raise or lower the signal
Procedure, shortened: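 HUVEC, 3C stimulation; 24 h compound exposure; IL-8 read by ELISA; gain or loss of signal fitted relative to DMSO control.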

[9] = read-out: Monokine induced gamma interferon (MIG), CXCL9 (gene 4283); assay: BSK_3C_MIG: BioMAP Diversity Plus: 3C Assay for Monokine induced gamma interferon (MIG) Biomarker Activity (AID 2283021); details: primary human endothelial cells (HUVEC); actives raise or lower the signal
Procedure, shortened: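 HUVEC, 3C system; 24 h chemical exposure; MIG by ELISA; bidirectional fit vs DMSO baseline.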

[10] = BSK_3C_SRB: Viability Assessment in the BioMAP Diversity Plus: 3C Assay (AID 2283023); details: primary human endothelial cells (HUVEC);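 also: fitted both ways against DMSO so a hit may be signal rise or drop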
Procedure, shortened: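 Cytotoxicity readout in parallel HUVEC 3C cultures: after 24 h compound exposure, cells fixed with 10% TCA, stained with 0.1% SRB and read at 560 nm. Gain or loss relative to DMSO fitted.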

[11] = read-out: Matrix Metallopeptidase 1 (MMP1), MMP1 (gene 4312); assay: BSK_BE3C_MMP1: BioMAP Diversity Plus: BE3C Assay for Matrix Metallopeptidase 1 (MMP1) Biomarker Activity (AID 2283024); details: primary human bronchial epithelial cells; actives raise or lower the signal
Procedure, shortened: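 ELISA read-out of MMP1 in human lung bronchial epithelial primary cultures, 24 h post-dose; bidirectional curve fit vs DMSO baseline, gain or loss of signal scored.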

[12] = BSK_3C_Vis: BioMAP Diversity Plus: 3C Assay for Morphology Visualization (AID 2283025); details: primary human endothelial cells (HUVEC);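 also: fitted both ways so gain or loss versus DMSO counts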
Procedure, shortened: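 HUVEC, 3C system; light microscopy of morphology at 24 h post-dose. Bidirectional fit vs DMSO baseline. Secondary readout, background-control function.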

[13] = read-out: Pselectin, SELP (gene 6403); assay: BSK_4H_Pselectin: BioMAP Diversity Plus: 4H Assay for Pselectin Biomarker Activity (AID 2283026); details: primary human endothelial cells (HUVEC); actives raise or lower the signal
Procedure, shortened: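 HUVEC, 24 h chemical exposure; P-selectin read by ELISA. Bidirectional curve fit vs DMSO baseline; gain or loss of signal scored.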

[14] = BSK_BE3C_SRB: Viability Assessment in the BioMAP Diversity Plus: BE3C Assay (AID 2283028); details: primary human bronchial epithelial cells
Procedure, shortened: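 Cytotoxicity read-out: SRB (0.1%) staining of TCA-fixed (10%) human lung bronchial epithelial cells, absorbance 560 nm, 24 h post-dosing. Curves fitted both directions relative to DMSO.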

[15] = read-out: Thrombomodulin, THBD (gene 7056); assay: BSK_3C_Thrombomodulin: BioMAP Diversity Plus: 3C Assay for Thrombomodulin Biomarker Activity (AID 2283029); details: primary human endothelial cells (HUVEC); actives raise or lower the signal
Procedure, shortened: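 HUVEC, 3C conditions; compound 24 h; thrombomodulin by ELISA; bidirectional curve fit vs DMSO baseline; parallel SRB total-protein staining for cytotoxicity.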

[16] = read-out: Urokinase-type plasminogen activator receptor (uPAR), PLAUR (gene 5329); assay: BSK_4H_uPAR: BioMAP Diversity Plus: 4H Assay for Urokinase-type plasminogen activator receptor (uPAR) Biomarker Activity (AID 2283030); details: primary human endothelial cells (HUVEC); actives raise or lower the signal
Procedure, shortened: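 uPAR level read by ELISA on HUVEC cultures (BioMAP 4H) 24 h post-dosing, analyzed for gain or loss relative to DMSO. Parallel SRB staining assessed overt cytotoxicity.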

[17] = target: human Thyroid Receptor alpha (THRa1), THRA (gene 7067) (UniProt P10827); assay: ATG_THRa1_TRANS: Attagene TRANS-FACTORIAL HepG2 Assay for human Thyroid Receptor alpha (THRa1) (AID 2283014; active = hit-call score of the fitted dose curve at least 0.9, where 1 is the maximum)
human Thyroid Receptor alpha (THRa1), THRA (gene 7067), sequence (P10827 whole entry, looked up, the tested form may be a part): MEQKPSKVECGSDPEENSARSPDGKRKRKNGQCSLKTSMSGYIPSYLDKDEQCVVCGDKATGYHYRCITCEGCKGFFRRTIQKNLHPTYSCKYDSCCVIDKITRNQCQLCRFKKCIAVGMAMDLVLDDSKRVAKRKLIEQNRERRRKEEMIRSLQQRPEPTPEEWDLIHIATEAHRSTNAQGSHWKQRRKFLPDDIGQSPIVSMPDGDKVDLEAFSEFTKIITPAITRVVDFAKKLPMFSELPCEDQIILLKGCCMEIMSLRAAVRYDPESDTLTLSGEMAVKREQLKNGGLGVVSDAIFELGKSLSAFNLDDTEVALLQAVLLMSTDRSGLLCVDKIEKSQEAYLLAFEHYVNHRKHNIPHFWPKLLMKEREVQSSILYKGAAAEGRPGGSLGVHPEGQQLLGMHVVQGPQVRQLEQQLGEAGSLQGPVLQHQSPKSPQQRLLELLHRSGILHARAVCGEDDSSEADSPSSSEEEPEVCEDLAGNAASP
Procedure, shortened: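 Transcripts from GAL4-UAS-driven reporters, measured after 24 h compound exposure by RT-PCR plus capillary electrophoresis of 6-FAM-labeled fragments, were fitted for gain of signal relative to DMSO. Cells: transiently transfected HepG2 expressing NR-Gal4 chimeras.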

[18] = target: human Vitamin D Receptor (VDR), VDR (gene 7421) (UniProt P11473); assay: ATG_VDR_TRANS: Attagene TRANS-FACTORIAL HepG2 Assay for human Vitamin D Receptor (VDR) (AID 2283022; active = hit-call score of the fitted dose curve at least 0.9, where 1 is the maximum)
human Vitamin D Receptor (VDR), VDR (gene 7421), sequence (P11473 whole entry, looked up, the tested form may be a part): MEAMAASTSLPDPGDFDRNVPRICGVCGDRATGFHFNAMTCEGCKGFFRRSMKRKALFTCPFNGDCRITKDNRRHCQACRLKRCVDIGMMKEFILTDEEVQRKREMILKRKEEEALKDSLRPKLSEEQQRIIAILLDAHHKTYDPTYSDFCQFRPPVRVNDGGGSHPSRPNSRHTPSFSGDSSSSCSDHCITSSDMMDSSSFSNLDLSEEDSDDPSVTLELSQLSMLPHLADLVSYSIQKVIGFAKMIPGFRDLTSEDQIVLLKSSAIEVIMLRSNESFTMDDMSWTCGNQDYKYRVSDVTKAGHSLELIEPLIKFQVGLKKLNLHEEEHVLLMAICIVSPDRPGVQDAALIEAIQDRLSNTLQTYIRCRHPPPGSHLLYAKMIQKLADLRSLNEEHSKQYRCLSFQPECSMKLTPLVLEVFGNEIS
Procedure, shortened: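 Transactivation by an exogenous VDR-Gal4 chimera in transiently transfected HepG2 cells was measured as reporter transcript level 24 hours after chemical treatment. RT-PCR products were analysed by capillary electrophoresis and fitted in the positive direction relative to DMSO.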

[19] = BSK_4H_SRB: Viability Assessment in the BioMAP Diversity Plus: 4H Assay (AID 2283027); details: primary human endothelial cells (HUVEC);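 also: cells exposed to compound for 24 h before staining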
Procedure, shortened: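 Cytotoxicity read-out in primary human endothelial cells: after 24 h compound exposure, cells were TCA-fixed (10%), stained with 0.1% SRB and absorbance taken at 560 nm. Values fitted in both directions relative to DMSO.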

E-selectin (Homo sapiens), sequence (P16581 whole entry, looked up): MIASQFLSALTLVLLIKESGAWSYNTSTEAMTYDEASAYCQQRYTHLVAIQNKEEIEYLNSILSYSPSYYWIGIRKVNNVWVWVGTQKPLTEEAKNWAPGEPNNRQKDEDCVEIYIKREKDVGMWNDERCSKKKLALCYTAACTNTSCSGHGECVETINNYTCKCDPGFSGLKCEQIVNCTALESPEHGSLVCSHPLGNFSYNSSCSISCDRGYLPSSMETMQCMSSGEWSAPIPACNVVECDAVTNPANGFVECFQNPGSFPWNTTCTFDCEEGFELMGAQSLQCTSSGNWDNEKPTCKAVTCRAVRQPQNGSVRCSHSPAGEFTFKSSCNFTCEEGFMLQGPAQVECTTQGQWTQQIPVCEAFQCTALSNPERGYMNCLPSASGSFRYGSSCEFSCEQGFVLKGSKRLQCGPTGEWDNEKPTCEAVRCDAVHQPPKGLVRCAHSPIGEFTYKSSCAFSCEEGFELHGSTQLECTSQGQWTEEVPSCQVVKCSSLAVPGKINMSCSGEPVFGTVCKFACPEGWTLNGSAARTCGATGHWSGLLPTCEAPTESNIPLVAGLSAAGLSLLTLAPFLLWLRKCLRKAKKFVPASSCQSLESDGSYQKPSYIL

Structure (SMILES) | outcome [1] | outcome [2] | outcome [3] | outcome [4] | outcome [5] | outcome [6] | outcome [7] | outcome [8] | outcome [9] | outcome [10] | outcome [11] | outcome [12] | outcome [13] | outcome [14] | outcome [15] | outcome [16] | outcome [17] | outcome [18] | outcome [19] | AC50 [16]
COc1cc(OC)nc(NC(=O)NS(=O)(=O)c2ncccc2OCC(F)(F)F)n1 | inactive | inactive | inactive | inactive | inactive | inactive | inactive | inactive | inactive | inactive | inactive | inactive | inactive | inactive | inactive | inactive |  |  |  | 
COCc1cnc(C2=NC(C)(C(C)C)C(=O)N2)c(C(=O)O)c1 (configuration not stated) |  | inactive | inactive | inactive | inactive | inactive | inactive | inactive | inactive | inactive | inactive | inactive | inactive | inactive | inactive | inactive | inactive | inactive |  | 
CC(C)NC(=O)N1CC(=O)N(c2cc(Cl)cc(Cl)c2)C1=O |  |  |  | inactive | inactive | inactive | inactive | inactive | inactive | inactive | inactive | inactive | inactive | inactive | inactive |  |  |  | inactive | 23.1 µM (active)
